The values that follow come from the supplement of paper PMC7184167.

Where a name gives a salt, the structure may show the parent alone.

The test system of this assay is replication-induced senescent mouse newborn dermal fibroblasts (NBF). The assay is described as follows: relative cell viability of senescent cells (fraction); higher = less killing of senescent cells. The settings on record: 1 µM; 3 days. The procedure: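 Replication-induced senescent newborn mouse skin fibroblasts (NBFs) in 24-well plates were treated with a Selleck FDA-approved drug library at 1 µM for 3 days.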
Consider `C[C@@H](O[C@H]1OCCN(Cc2n[nH]c(=O)[nH]2)[C@H]1c1ccc(F)cc1)c1cc(C(F)(F)F)cc(C(F)(F)F)c1` [Aprepitant], for which the relative cell viability was determined as 1.08. As to `Nc1ccc(S(N)(=O)=O)cc1` [Sulfanilamide], the relative cell viability was found to be 0.91. The same measure for `CC(=O)OCC(=O)NCCCOc1cccc(CN2CCCCC2)c1` [Roxatidine Acetate HCl]: 0.897. The same measure for `[I-].[K+]` [Potassium Iodide]: 0.937; for `C[C@](N)(Cc1ccc(O)c(O)c1)C(=O)O` [Methyldopa]: 0.971. The result for `COC(=O)N[C@H](C(=O)N1CCC[C@H]1c1ncc(-c2ccc(-c3ccc(-c4cnc([C@@H]5CCCN5C(=O)[C@@H](NC(=O)OC)C(C)C)[nH]4)cc3)cc2)[nH]1)C(C)C` reads 0.545. With `CNC(=O)c1ccccc1Sc1ccc2c(/C=C/c3ccccn3)n[nH]c2c1` [Axitinib], the relative cell viability was 0.908. In turn, `COc1ccc([C@@H]2Sc3ccccc3N(CCN(C)C)C(=O)[C@@H]2OC(C)=O)cc1` [Diltiazem HCl] displayed a relative cell viability of 1.09.

Take `Cc1[nH]c(/C=C2\C(=O)Nc3ccccc32)c(C)c1CCC(=O)O` [Orantinib (TSU-68, SU6668)]: the relative cell viability is 0.577.

In turn, `CC(C)Cn1cnc2c(N)nc3ccccc3c21` [Imiquimod] came in with a relative cell viability of 0.273. The result for `Clc1ccc(CCC(Cn2ccnc2)Sc2c(Cl)cccc2Cl)cc1` (stereo not given) [Butoconazole nitrate] reads 1.14.

For `COc1ccc(-c2nc3cc(C4=NNC(=O)CC4C)ccc3[nH]2)cc1` (stereo not given) [Pimobendan], the relative cell viability stood at 0.639.

`Cc1ccc(NC(=O)c2ccc(CN3CCN(C)CC3)cc2)cc1Nc1nccc(-c2cccnc2)n1` [Imatinib Mesylate (STI571)] returned a relative cell viability of 0.939. For `CCCc1nc(C(C)(C)O)c(C(=O)OCc2oc(=O)oc2C)n1Cc1ccc(-c2ccccc2-c2nnn[nH]2)cc1` [Olmesartan Medoxomil], the relative cell viability is 0.252.

`NC(=O)NO` [Hydroxyurea] displayed a relative cell viability of 0.967.

The molecule `COc1cc([C@@H]2c3cc4c(cc3[C@@H](O[C@@H]3O[C@@H]5CO[C@@H](c6cccs6)O[C@H]5[C@H](O)[C@H]3O)[C@H]3COC(=O)[C@H]23)OCO4)cc(OC)c1O` [Teniposide] displayed a relative cell viability of 1.08. The result for `COc1cc(C(=O)NS(=O)(=O)c2ccccc2C)ccc1Cc1cn(C)c2ccc(NC(=O)OC3CCCC3)cc12` [Zafirlukast] reads 0.957. `CCCCC(=O)O[C@]1(C(=O)CO)[C@@H](C)C[C@H]2[C@@H]3CCC4=CC(=O)C=C[C@]4(C)[C@@]3(F)[C@@H](O)C[C@@]21C` [Betamethasone Valerate]: the relative cell viability was 1.15. The same measure for `O=c1[nH]cc(F)c(=O)[nH]1` [Fluorouracil (5-Fluoracil, 5-FU)]: 0.0476. The result for `CC(=O)OCC[N+](C)(C)C` [Acetylcholine Chloride] reads 0.052; that for `NC(=O)C1CCCc2c1[nH]c1ccc(Cl)cc21` (stereo not given) [Selisistat (EX 527)], 0.498; that for `CCn1cc(C(=O)O)c(=O)c2cc(F)c(N3CCN(C)CC3)cc21` [Pefloxacin Mesylate], 0.993.

Molecule `COc1cccc2c1C(=O)c1c(O)c3c(c(O)c1C2=O)CC(O)(C(=O)CO)CC3OC1CC(N)C(O)C(C)O1` (stereo not given) [Doxorubicin (Adriamycin) HCl] yielded a relative cell viability of 0.957. `Cc1nc(C(=O)NCC(=O)O)c(O)c2ccc(Oc3ccccc3)cc12` [Roxadustat (FG-4592)]: the relative cell viability was determined as 1.03. `Oc1ncnc2[nH]ncc12` [Allopurinol] had a relative cell viability of 0.796. As to `CN1CC(=O)N2[C@H](c3ccc4c(c3)OCO4)c3[nH]c4ccccc4c3C[C@@H]2C1=O` [Tadalafil], the relative cell viability came to 0.318. The result for `C[C@@H]1[C@H](O)[C@@H](C)/C=C/C=C/C=C/C=C/C=C/C=C/C=C/[C@H](O[C@@H]2O[C@H](C)[C@@H](O)[C@H](N)[C@@H]2O)C[C@@H]2O[C@](O)(C[C@@H](O)C[C@@H](O)[C@H](O)CC[C@@H](O)C[C@@H](O)CC(=O)O[C@H]1C)C[C@H](O)[C@H]2C(=O)O` [Amphotericin B] reads 0.766. `O=C(C1CCCCC1)N1CC(=O)N2CCc3ccccc3C2C1` (stereo not given) [Praziquantel] yielded a relative cell viability of 1.07.

The molecule `Cc1ccnc2c1NC(=O)c1cccnc1N2C1CC1` [Nevirapine] came in with a relative cell viability of 1.02. In turn, `C=CC[N+]1([C@H]2C[C@H]3[C@@H]4CC[C@H]5C[C@H](O)[C@@H](N6CCOCC6)C[C@]5(C)[C@H]4CC[C@]3(C)[C@H]2OC(C)=O)CCCC1` [Rocuronium Bromide] yielded a relative cell viability of 0.939. The same measure for `CC(C)(C#N)c1cc(Cn2cncn2)cc(C(C)(C)C#N)c1` [Anastrozole]: 0.993; for `COc1ccccc1OCC(O)COC(N)=O` (stereo not given) [Methocarbamol]: 1.03. The result for `COc1cc2c(Oc3ccc(NC(=O)C4(C(=O)Nc5ccc(F)cc5)CC4)cc3F)ccnc2cc1OCCCN1CCOCC1` reads 0.757. The result for `CNC(=C[N+](=O)[O-])NCCSCc1csc(CN(C)C)n1` [Nizatidine] reads 0.956; that for `COc1cc2nccc(Oc3ccc(NC(=O)NC4CC4)c(Cl)c3)c2cc1C(N)=O` [Lenvatinib (E7080)], 0.123. For the molecule `O=S(=O)(O)CCS` [Mesna], the relative cell viability worked out at 1.04.

In the case of `CCOc1cc(CC(=O)N[C@@H](CC(C)C)c2ccccc2N2CCCCC2)ccc1C(=O)O` [Repaglinide], the relative cell viability came to 0.978. In turn, `O=C(c1ccccc1)c1ccc2n1CCC2C(=O)O` (stereo not given) [Ketorolac] returned a relative cell viability of 0.977. The same measure for `O=C(CCCCCCC(=O)Nc1ccccc1)NO` [Vorinostat (SAHA, MK0683)]: 0.75; for `OCCOCCN1CCN(C2=Nc3ccccc3Sc3ccccc32)CC1` [Quetiapine Fumarate]: 1.13.
